# Results published in PubChem BioAssay AID604 (The Scripps Research Institute Molecular Screening Center, 2007).
# Screen size: about 60,000 compounds; about 210 (0.35%) were called active. The sample holds actives, similar compounds and a random draw of the others, so the mix is not that of the screen.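 How the source made its calls: active means inhibition above the screen-wide mean inhibition plus 3 SD (cut at about 18% in these data); inactive means the rest.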
# Target: Rho-associated protein kinase 2 (Homo sapiens) (UniProt O75116)
# Sequence (O75116 whole entry, looked up): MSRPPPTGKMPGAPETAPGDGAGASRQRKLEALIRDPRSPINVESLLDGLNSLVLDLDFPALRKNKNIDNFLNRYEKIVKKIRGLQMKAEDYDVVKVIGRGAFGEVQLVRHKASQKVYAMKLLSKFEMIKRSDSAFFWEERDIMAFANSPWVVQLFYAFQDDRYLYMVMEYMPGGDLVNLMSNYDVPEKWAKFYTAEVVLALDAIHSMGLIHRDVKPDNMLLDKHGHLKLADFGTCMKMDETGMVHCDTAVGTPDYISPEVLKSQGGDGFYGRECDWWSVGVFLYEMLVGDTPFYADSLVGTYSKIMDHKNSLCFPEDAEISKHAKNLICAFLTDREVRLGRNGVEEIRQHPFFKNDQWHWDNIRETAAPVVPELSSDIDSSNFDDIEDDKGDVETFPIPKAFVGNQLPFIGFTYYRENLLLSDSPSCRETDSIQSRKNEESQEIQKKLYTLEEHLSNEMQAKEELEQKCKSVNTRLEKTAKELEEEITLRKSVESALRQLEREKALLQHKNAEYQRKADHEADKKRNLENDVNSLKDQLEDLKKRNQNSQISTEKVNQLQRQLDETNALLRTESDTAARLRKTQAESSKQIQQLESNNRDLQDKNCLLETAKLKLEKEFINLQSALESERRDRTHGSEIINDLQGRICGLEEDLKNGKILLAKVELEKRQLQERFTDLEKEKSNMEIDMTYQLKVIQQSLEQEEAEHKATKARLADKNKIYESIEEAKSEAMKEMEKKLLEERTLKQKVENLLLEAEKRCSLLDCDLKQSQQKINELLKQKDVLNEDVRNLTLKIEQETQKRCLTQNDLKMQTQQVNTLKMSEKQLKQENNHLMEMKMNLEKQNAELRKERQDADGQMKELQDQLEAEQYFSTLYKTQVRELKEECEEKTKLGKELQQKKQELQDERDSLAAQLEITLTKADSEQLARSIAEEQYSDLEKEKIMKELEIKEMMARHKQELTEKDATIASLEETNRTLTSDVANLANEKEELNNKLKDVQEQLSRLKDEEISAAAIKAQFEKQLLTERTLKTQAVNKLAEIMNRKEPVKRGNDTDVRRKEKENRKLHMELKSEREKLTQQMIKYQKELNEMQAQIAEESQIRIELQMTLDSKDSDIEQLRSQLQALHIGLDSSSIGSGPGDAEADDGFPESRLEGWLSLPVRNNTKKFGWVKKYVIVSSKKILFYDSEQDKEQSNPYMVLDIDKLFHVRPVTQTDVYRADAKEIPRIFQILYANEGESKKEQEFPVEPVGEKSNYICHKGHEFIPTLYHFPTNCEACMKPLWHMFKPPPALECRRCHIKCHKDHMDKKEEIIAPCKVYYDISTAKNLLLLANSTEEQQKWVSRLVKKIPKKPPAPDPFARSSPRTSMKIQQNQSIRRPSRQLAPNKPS
# Experiment: ROCK2 enzymatic activity blockers – biochemical, high-throughput, luminescence, primary screen (AID 604);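 further: plate controls were DMSO wells for no effect and Y-27632 control wells after no-enzyme background subtraction for full effect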
# Conditions: purified ROCK2, Kinase-Glo ATP depletion luminescence; at 6 µM; active compounds read high
row,Structure (SMILES),inhibition
1,CCOc1cc(S(=O)(=O)NCc2ccc3c(c2)OCO3)ccc1F,0.8% (inactive)
2,O=C(CC1Oc2ccccc2NC1=O)NCCCN1CCN(Cc2ccccc2)CC1 (stereo not given),0.1% (inactive)
3,Cn1c(=O)c2c(n(Cc3ccccc3)c1=O)NC(=O)C2CC(=O)N1CCc2ccccc2C1 (stereo not given),6.4% (inactive)
4,CC(=O)N1CSCC1C(=O)O (stereo not given),2.3% (inactive)
5,Cc1cc(NC(=O)CCC(=O)N(c2cccc(F)c2)C(C(=O)NC2CCCC2)c2ccncc2)no1 (stereo not given),4% (inactive)
6,CCOC(=O)N1CCC(NC(=O)Cn2cc3c(n2)CCCCC3)CC1,9% (inactive)
7,Cc1cc(N=CC2=C(O)CCCC2=O)no1,4.3% (inactive)
8,CC(C)OC(=O)C(C#N)c1nc2ccccc2nc1N1CCN(Cc2ccc3c(c2)OCO3)CC1 (stereo not given),3.1% (inactive)
9,CN1C(=O)c2ccc(NC(=O)c3c(F)c(F)c(F)c(F)c3F)cc2C1=O,9.3% (inactive)
10,COc1ccc(C2CC(c3ccc(C)cc3)Nc3nc(N)nn32)cc1 (stereo not given),-2.6% (inactive)
11,O=C(NCc1ccco1)c1cnn2c(C(F)(F)F)cc(-c3ccco3)nc12,12.9% (inactive)
12,C[C@H](NC(=O)NCCc1ccccc1)C(=O)O,4.7% (inactive)
13,Cc1cc(Nc2ccccc2)n(CCC#N)n1,4.6% (inactive)
14,CC(C)C1Cc2c(sc3c2c(=O)n(-c2ccccc2)c2nncn32)CO1 (stereo not given),5.5% (inactive)
15,Cc1ccc(C(=O)NCC2CCCO2)o1 (stereo not given),4.3% (inactive)
16,CS(=O)(=O)c1ccc2nc(NC(=O)C3CCCCC3)sc2c1,6.5% (inactive)
17,CCOC(=O)C1(c2ccccc2)NC(c2ccc(N(C)C)cc2)C2C(=O)N(C)C(=O)C21 (stereo not given),5.3% (inactive)
18,COc1ccc(OC)c(NC(=O)CN2CCN(C(=O)c3ccco3)CC2)c1,0.1% (inactive)
19,CC(C)NS(=O)(=O)c1ccc(CCC(=O)N2CCOCC2)cc1,1.3% (inactive)
20,CCCCCCn1c(SCC(=O)c2ccccc2)nc2c1c(=O)[nH]c(=O)n2C,6.3% (inactive)
21,O=C(CN(Cc1ccccc1)C(=O)c1ccc2c(c1)OCCO2)NCc1ccc2c(c1)OCO2,5.9% (inactive)
22,Cc1cc(C)nc(SCc2ccccc2C#N)n1,6% (inactive)
23,O=C(OCC(=O)N1CCCC1)c1ccco1,3.5% (inactive)
24,CN(C)/C=C1\C=C(c2ccccc2)OC1=O,0.1% (inactive)
25,CC(C)n1c(NCc2c[nH]c3ccccc23)nc2ccccc21,2.4% (inactive)

row,Structure (SMILES),inhibition
1,CCOc1ccccc1N(CC(=O)NC1CCCCC1)C(=O)CCCC(=O)Nc1ccccn1,4.8% (inactive)
2,CCN1CCN(Cc2nc3c(c(=O)n(C)c(=O)n3C)n2CC(=O)c2ccccc2)CC1,-1.1% (inactive)
3,Cc1cccc(NC(=O)CSc2nnc(CCCCCNC(=O)OC(C)(C)C)o2)c1C,3.8% (inactive)
4,O=C1CC(N2CCN(C(c3ccccc3)c3ccccc3)CC2)C(=O)N1 (stereo not given),5.5% (inactive)
5,NC(=O)C1CCN(C2OC(=O)c3ccccc32)CC1 (stereo not given),7.4% (inactive)
6,O=C(c1cccs1)N(C(=O)c1cccs1)c1ccccn1,3.6% (inactive)
7,O=c1[nH]c(=O)n(Cc2ccco2)c2c1C(C(F)(F)F)(C(F)(F)F)N=C(c1ccco1)N2,5% (inactive)
8,CCCc1nc(SCC(=O)Nc2ccccc2OC)c2c(=O)n(C)c(=O)n(C)c2n1,1.6% (inactive)
9,COc1ccc(-c2[nH]nc3c2C(c2ccncc2)C(C#N)=C(N)O3)cc1 (stereo not given),-0.8% (inactive)
10,Cc1nc(-c2ccc(NC(=O)c3cccs3)cc2)cs1,-25% (inactive)
11,O=C(Nc1nc(-c2ccncc2)cs1)C1COc2ccccc2O1 (stereo not given),114% (active)
12,COc1ccc(OC)c(N=Cc2c(O)[nH]c3ccccc23)c1,12.3% (inactive)
13,CN1C(=O)CC(N2CCN(c3ccccn3)CC2)C1=O (stereo not given),0.7% (inactive)
14,O=C(C(NS(=O)(=O)c1cccc2nsnc12)c1ccccc1)N1CCN(c2ccccn2)CC1 (stereo not given),6.9% (inactive)
15,Cc1ccc(S(=O)(=O)c2nc(NCCCn3ccnc3)sc2Cl)cc1,1.7% (inactive)
16,Cc1cc(NC(=O)CSCc2nc(-c3cccc(Cl)c3)oc2C)no1,3.5% (inactive)
17,CCCCC(=O)Nc1ccc2c(c1)OCCO2,-1.9% (inactive)
18,CCSc1ncnc2c(C#N)c3n(c12)CCCCC3,3% (inactive)
19,O=C(CC1N=C2c3ccccc3N=C(SCc3ccccc3Cl)N2C1=O)NCc1ccco1 (stereo not given),2.8% (inactive)
20,CCOC(=O)CC1=CC(=O)Nc2ccccc2N1,7.2% (inactive)
21,COc1ccccc1NC1=NC2(CCCC2)N=C(N)N1,-2% (inactive)
22,O=C(CSc1ncccn1)NCCc1ccccc1,6.2% (inactive)
23,C(=C\c1ccccc1)/CSc1nnc(-c2cccnc2)n1Cc1ccco1,5% (inactive)
24,N#CCCN1CCN(S(=O)(=O)c2ccc(S(=O)(=O)NC3CC3)cc2)CC1,1.7% (inactive)
25,COc1ccc(CNC(=O)c2cc3c(=O)n4ccccc4nc3n(CC3CCCO3)c2=N)cc1 (stereo not given),5.4% (inactive)

row,Structure (SMILES),inhibition
1,Cc1noc(C)c1COC(=O)Cn1c(C)nc2ccccc21,5.1% (inactive)
2,COc1cc(N=Cc2c(O)[nH]c3ccccc23)cc(OC)c1OC,58.4% (active)
3,Cc1nonc1OCCn1nnnc1N,4% (inactive)
4,O=C1CC(c2ccccc2)CC(O)=C1C=NCCN1CCOCC1 (stereo not given),3.3% (inactive)
5,CCCC(=O)Nc1ccc2c(c1)nc1n2CCSC1,-0.6% (inactive)
6,O=C(c1ccco1)N1CCN(C(=O)c2ccc(COc3ccc(F)cc3)o2)CC1,-1.9% (inactive)
7,O=CN1CCN(C2CC(=O)N(c3ccc4c(c3)OCO4)C2=O)CC1 (stereo not given),7% (inactive)
8,CSc1ccc(S(=O)(=O)NCc2ccc(Cl)cc2)cc1,5.4% (inactive)
9,Cc1nn(Cc2ccc(Cl)c(Cl)c2)c(C)c1NC(=O)c1cc(C2CC2)on1,-8.2% (inactive)
10,Cc1ccc(O)c(NC(=O)COc2cc(C)ccc2C)c1,3.2% (inactive)
11,CCN(CC(=O)NCc1cccs1)c1nnnn1-c1ccccc1,-4.6% (inactive)
12,CCn1nc(NC(=O)c2ccco2)c2cc3ccc(C)cc3nc21,-4.9% (inactive)
13,O=C(NCc1cccnc1)c1ccc(CS(=O)(=O)c2ccc(Br)cc2)o1,1.6% (inactive)
14,O=C(C1=C(O)C(=O)N(c2ncccn2)C1c1cccs1)c1ccco1 (stereo not given),-11.1% (inactive)
15,O=C1CCCC2=C1C(c1cccs1)n1nc(SCc3ccccc3)nc1N2 (stereo not given),2% (inactive)
16,Cc1nn(-c2ccccc2)c2[nH]c(C(F)(F)F)cc(=O)c12,-0.3% (inactive)
17,Brc1cnc(N2CCCC2)nc1N1CCCCC1,2% (inactive)
18,CCn1c(SCC(=O)Nc2cc(C)c(Cl)cc2OC)nnc1-c1ccco1,3.2% (inactive)
19,C#CCN1CC(C)/C(=N/O)CC1C (stereo not given),3.7% (inactive)
20,Cc1c(C(=O)N2CC(C)OC(C)C2)sc2nc(-c3ccccc3)cn12 (stereo not given),8.6% (inactive)
21,CC(C)OCCCNc1nc2c(c(=O)n(Cc3ccccc3F)c(=O)n2C)n1C,-0.3% (inactive)
22,CCCCCCn1c(CN2CCCCC2)nc2c1c(=O)n(C)c(=O)n2C,-1.3% (inactive)
23,COc1ccc2[nH]c3ccc(OC)cc3c2c1,5.6% (inactive)
24,COc1ccccc1N(CC(=O)N1CCCCC1)S(=O)(=O)c1ccccc1,5.5% (inactive)
25,COc1cc2c(cc1NC(=O)CN1CCN(S(=O)(=O)c3ccc(F)cc3)CC1)oc1ccccc12,3.5% (inactive)

row,Structure (SMILES),inhibition
1,CCOc1ccc2[nH]c(=O)c(CN(CCCO)C(C)=O)cc2c1,-4.4% (inactive)
2,C=CCn1cnc2scc(-c3ccccc3)c2c1=O,1.2% (inactive)
3,O=C(CC1Nc2ccccc2NC1=O)Nc1ccccc1 (stereo not given),3% (inactive)
4,COc1cccc(N2CCN(C(=O)C3CCCN(S(=O)(=O)c4cnc[nH]4)C3)CC2)c1 (stereo not given),3.3% (inactive)
5,CC1CCCN(c2ccc(C(=O)NCCc3ccccc3)cn2)C1 (stereo not given),7.3% (inactive)
6,CC1(C)C2CCC1(C)C(OC(=O)CCn1ccnc1)C2 (stereo not given),6.6% (inactive)
7,CNC(=O)C1CC(=O)N(Cc2ccc3c(c2)OCO3)C(=Nc2ccc(F)cc2)S1 (stereo not given),-7.4% (inactive)
8,CCNS(=O)(=O)c1ccc(NC(=O)Nc2cccc(OC)c2)cc1,2.5% (inactive)
9,COc1ccc(N2C(=O)C3CCCN3C2c2cccs2)cc1 (stereo not given),-2.8% (inactive)
10,COc1cccc(N(CC(=O)NC2CCCC2)C(=O)Cn2nnc(-c3ccc(C)cc3)n2)c1,-2% (inactive)
11,O=C1C=C(NCCNc2c(F)c(F)c(CO)c(F)c2F)CCC1,1.5% (inactive)
12,Cc1ccc(N2CCN(S(=O)(=O)N(C)C)CC2)cc1Cl,8.1% (inactive)
13,COc1ccc(OC)c2sc(NC(=O)C3COc4ccccc4O3)nc12 (stereo not given),-3.1% (inactive)
14,Fc1cnc(N2CCOCC2)nc1NCc1ccccc1,-0.4% (inactive)
15,CCOC(=O)c1csc(NC(=O)c2ccc(S(=O)(=O)N3CCCC3)cc2)n1,-1.1% (inactive)
16,CC(=O)Nc1nonc1-c1nc2ccccc2n1Cc1ccccn1,2.3% (inactive)
17,Cc1ccccc1CSCC(=O)NC(=O)NC(C)(C)C,4.6% (inactive)
18,Cc1ccc(S(=O)(=O)N2CCCC2C(=O)NCc2ccco2)cc1 (stereo not given),-1.2% (inactive)
19,COc1ccc(N=Cc2c(O)[nH]c3ccccc23)cc1OC,36.8% (active)
20,CCOC(=O)CSc1nnc(-c2cccc(Br)c2)o1,2.1% (inactive)
21,CCCC(=O)N1CCc2[nH]c3ccccc3c2C1,14.9% (inactive)
22,CCN(CC)CCN1C(=O)C(=O)/C(=C(/O)c2ccc(OC)c(OC)c2)C1c1ccccn1 (stereo not given),1.6% (inactive)
23,CCCOC(=O)Cc1c(O)c2ccccc2[nH]c1=O,1.5% (inactive)
24,Cc1ccsc1-c1nc(CSCC(=O)NCCN2CCCC2)c(C)o1,-0.8% (inactive)
25,O=C(CN1CCOCC1)Nc1cc(Cl)ccc1Cl,2.5% (inactive)
